# Source: PubChem (National Center for Advancing Translational Sciences (NCATS))
# Sampled rows, rich in hits. Any-hit rate of the full collection: about 3%.
# 12-LOX inh – inhibitors of human 12S-lipoxygenase ALOX12; P18054; 580,000 tested, 1.1% active; purified 12hLO, xylenol orange hydroperoxide absorbance; AID 1671190; Potency, µM (titrated, usually from 108 µM), inactives show top-dose activity change, negative = inhibition, usual class: inhibitors
# Target sequence (P18054 whole entry, looked up): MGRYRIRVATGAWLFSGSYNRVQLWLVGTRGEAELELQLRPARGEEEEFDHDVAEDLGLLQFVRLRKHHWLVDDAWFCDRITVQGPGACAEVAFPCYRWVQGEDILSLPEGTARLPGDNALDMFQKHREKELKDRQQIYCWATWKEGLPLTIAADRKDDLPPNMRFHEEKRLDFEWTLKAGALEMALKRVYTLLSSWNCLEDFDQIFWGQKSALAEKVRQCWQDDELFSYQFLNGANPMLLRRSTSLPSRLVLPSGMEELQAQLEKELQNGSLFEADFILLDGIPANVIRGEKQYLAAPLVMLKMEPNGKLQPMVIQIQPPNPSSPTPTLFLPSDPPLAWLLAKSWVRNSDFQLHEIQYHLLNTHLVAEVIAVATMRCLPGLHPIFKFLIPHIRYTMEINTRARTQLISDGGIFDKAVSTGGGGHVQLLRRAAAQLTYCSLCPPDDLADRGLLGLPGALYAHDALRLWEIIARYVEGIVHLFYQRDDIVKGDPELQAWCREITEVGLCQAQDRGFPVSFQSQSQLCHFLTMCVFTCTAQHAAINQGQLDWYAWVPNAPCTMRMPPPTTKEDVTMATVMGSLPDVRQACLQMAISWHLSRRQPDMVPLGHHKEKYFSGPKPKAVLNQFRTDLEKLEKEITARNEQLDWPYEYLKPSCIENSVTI
#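 Purified human 12hLO at 150 nM in 25 mM Hepes, 0.01% Triton X-100, pH 7.0, preincubated 15 min at room temperature with compound. Reaction started with 40 uM arachidonic acid, 30 min at room temperature. Hydroperoxide measured by Fe-xylenol orange, 573/405 nm absorbance ratio.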
# PLK1 PBD inh – PLK1 (human) polo-box domain binding inhibition; 360,000 tested, 2.8% active; P53350; Potency, µM, for inactives: max response, negative = inhibition, most hits filed as inhibitors; Plk1 PBD binding of FITC phosphopeptide, fluorescence polarization; also: series mostly up to about 57 µM; nearly all actives have a fitted effect of over 65% in size
# KAT2A inh – GCN5L2 (KAT2A) acetyltransferase inhibition | AID 504327 | GCN5L2 HAT assay, ThioGlo1 CoA-SH fluorescence | 390,000 tested, 0.21% active | Potency, µM (titrated, usually from 58.9 µM), inactives show at the highest dose activity change, negative = inhibition, actives largely listed as inhibitors | Q92830
#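 Titration-based screen in which CoA formation is detected via maleimide probe ThioGlo1 (50uM) turning fluorescent on thiol reaction; substrates H3(1-25) 75uM and acetyl-CoA 70uM, GCN5L2 20nM, 20 min incubation at room temperature.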
# VDR inh – vitamin D3 receptor (human) inhibition. 400,000 tested, 0.93% active. P11473. VDR-SRC2-3 peptide fluorescence polarization, 2 h. Potency, µM, for inactives: max response, negative = inhibition, hits mostly inhibitors
#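 Two reagent solutions held at 4 deg C in the dark were dispensed, compounds pinned at 23 nl, and the mixture incubated 2 h at room temperature. Read-out: fluorescence polarization of VDR–SRC2-3 peptide binding.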
# * hit, by the source's call; ? = inconclusive; / = no result given; ! = not confirmed by another sample; [ ] = dose if it differs, or a comment. Calls follow the shape of the dose curve; as a rule, active = well fitted curve in the direction sought with a large enough effect; inconclusive = small, poorly fitted or top-dose-only effect, or another doubt; inactive = no such curve, though single readings can be large; an effect the other way counts as inactive or inconclusive. % is scaled to controls: 0 for no effect and ±100 for the full control effect; potency is read from the fitted curve at half-maximal effect.
SMILES,12-LOX inh,PLK1 PBD inh,KAT2A inh,VDR inh
CC/C=C\C/C=C\C/C=C\C/C=C\C/C=C\C/C=C\CCC(=O)O,?,/,-18%,32µM*!
CC(C)n1c(=S)[nH]c2c1c(=O)[nH]c(=O)n2C,5µM*,-16%,?,?
COc1ccc(C2C(C#N)=C(N)SC(N)=C2C#N)cc1OC,?,-22%,-5%,-26%
CCOc1cc(C2NC(=S)NC(C)=C2C(=O)Nc2ccccc2)ccc1O (stereo not given),?,?,3%,-21%
C[C@@H](NCc1cccc(Cl)c1)c1onc(-c2ccc(F)cc2)c1C(=O)O,28µM*,/,/,/
N#CCCN1CCN(C(CNS(=O)(=O)c2ccc(Cl)cc2)c2ccccc2)CC1 (stereo not given),26%,-5%,-4%,-3%
O=C(Cc1cccc2ccccc12)Nc1ccc(O)cc1C(=O)O,?,27µM*,-6%,?
Cc1nnc(SCC2=C(C(=O)O)N3C(=O)C(NC(=O)COc4ccc(F)cc4)C3SC2)s1 (stereo not given),?,?,-7%,79µM*
CCC(=O)Nc1sc(Cc2ccc3c(c2)OCO3)c(C)c1C(N)=O,?,21µM*,23%,?
CCOC(=O)c1c(C)[nH]c(NC(=O)Nc2cccc(C)c2)c1C,-26%,/,/,/
Cc1ccc(N(C(=O)c2ccc(C(C)(C)C)cc2)C2C=CS(=O)(=O)C2)cc1Cl (stereo not given),-19%,/,/,/
CC(C1CC2CCC1C2)n1c(-c2cccs2)n[nH]c1=S (stereo not given),45µM*,-8%,-18%,-12%
Cc1ccc(C(C)C)c(OCc2n[nH]c(=S)n2Cc2ccc(Cl)cc2)c1,28µM*,/,/,/
N/C(Cc1cccc2ccccc12)=N\OC(=O)c1ccc2c(c1)OCO2,-9%,24µM*,0%,?
Cn1c(=O)c2c(nc(N3CCCCCC3)n2CC(O)COc2ccccc2)n(C)c1=O (stereo not given),-18%,3µM*,-6%,?
CCOC(=O)N1CCN(C(=O)Cn2ncc3ccccc32)CC1,-3%,30µM*,1%,-23%
CC1(C)CC(NC(=O)C2CCC(CNC(=O)CNC(=O)c3ccccc3)CC2)CC(C)(C)N1 (stereo not given),3%,/,/,/
COc1ccc(C(=O)Nn2c(CCC(=O)O)ccc2-c2ccc(C)cc2)cc1OC,?,21µM*,-7%,7%
Cc1ccc(-c2ccc(CN3C(C(C)C)C(=O)N(Cc4cn(Cc5ccco5)nn4)CCS3(=O)=O)cc2)cc1 (stereo not given),45µM*,-10%,/,/
Cc1ccc(CN(C)Cc2ccccc2C)o1,43%,/,/,/
CCNC(=O)CN1c2ccc(Br)cc2-c2ccccc2S1(=O)=O,32%,/,/,/
Cc1cc(NC(=O)CCc2ncc(-c3ccc(Cl)cc3)o2)no1,-24%,/,/,/
COc1cccc(-c2nnc(-c3ccco3)o2)c1,9%,30µM*,1%,?
O=C(O)c1nn(CC(=O)N(CCc2ccccc2)Cc2ccccc2)c(=O)c2ccccc12,-52%,/,/,/
Cc1ccc(-c2nc(S(=O)(=O)c3ccc(F)cc3)c(SCC(=O)NCC3CCCO3)o2)cc1 (stereo not given),0%,19µM*,-2%,-20%
SMILES,12-LOX inh,PLK1 PBD inh,KAT2A inh,VDR inh
Cc1ccccc1C(=O)N1CCC(C(=O)Nc2ccc(S(=O)(=O)N3CCCC3)cc2)CC1,-9%,12µM*,-5%,-18%
O=C(NC(=S)Nc1nc(-c2ccccc2)cs1)c1cccnc1,35µM*,?,3%,10%
Cc1cccc(NC(=S)NC2CCCC2)n1,45µM*,-16%,-3%,4%
C=Cc1ccc(COc2ccc3c(=O)c(-c4ccccc4OC)coc3c2)cc1,33%,/,/,/
c1ccc(Nc2cc3c(cn2)CN(Cc2cccs2)CCN3)cc1,-1%[176 µM],/,/,/
Nc1c(C(=O)N/N=C/c2ccc(Cl)cc2)cnn1-c1ccccc1,-19%,0%,0%,-9%
Cc1cc(C)nc(SCC(=O)OCC(=O)Nc2nc3ccccc3s2)n1,-9%,-22%,-4%,-11%
Cc1cccc(NNC(=S)Nc2c(C)cccc2C)c1,?,-26%,1%,?
c1csc(CNc2ccnc(-c3ccoc3)n2)c1,13µM*,/,-13%,22µM*
COC(=O)C1SCC2C(=O)N(Cc3ccc(Cl)c(Cl)c3)CC(=O)N21 (stereo not given),-20%,19µM*,-1%,?
COc1cc(OC)c(C(=O)CCC(=O)O)cc1OC,12%,-9%,-5%,-8%
CCOc1cc(CNC)ccc1OCC(=O)NC(C)(C)C,-11%,-10%,-4%,-5%
Cc1ccc(-n2nnnc2-c2cnoc2-c2cccc(F)c2)cc1,?,21µM*,-3%,50µM*
O=C(CCN1CCC(c2ccccc2)C1)c1ccccc1 (stereo not given),?,?,-6%,-12%
Cc1ccc(NC(=O)CN(C)Cc2c(O)ccc3ccccc23)cc1,?,3.8µM*,-10%,79µM*
Cc1cccnc1NC(=O)Cn1nc([N+](=O)[O-])cc1C,9%,1%,-1%,1%
O=C(N/N=C/c1ccc(-c2ccc(Cl)c(C(=O)O)c2)o1)c1cc2c(ccc3ccccc32)o1,40µM*,?,-27%,-8%
Clc1cccc(Cl)c1C=Nc1ccc(-c2ccc(N=Cc3c(Cl)cccc3Cl)cc2)cc1,-3%,/,/,/
Cc1ccccc1OCCOc1ccccc1C=C(C#N)C#N,/,/,-6%,/
CCOC(=O)c1[nH]c2ccccc2c1NC(=O)CCN1CCC(C(N)=O)CC1,-7%,/,/,/
CCOc1c(Br)cc(/C=C2/SC(=O)N(CC(=O)N3CCCC3)C2=O)cc1OC,-10%,-12%,-1%,1%
CCOC(=O)C1Nc2ccc(C(=O)O)cc2C2C=CCC12 (stereo not given),0%,3µM*,-18%,16µM*
CCCCCCOc1ccccc1/C=C(\C#N)C(=O)c1ccccc1,-12%,/,/,/
O=C(c1ccc(F)cc1Cl)N1CCC2(CC1)NC(=O)N(c1ccccc1Cl)N2,1.4µM*,/,/,/
CC(=O)Nc1cccc(C(=O)/C=C/c2ccc(/C=C/C(=O)c3cccc(NC(C)=O)c3)cc2)c1,13%,/,5%,/
SMILES,12-LOX inh,PLK1 PBD inh,KAT2A inh,VDR inh
COc1ccc(NS(=O)(=O)c2ccc(NC(C)=O)cc2)c(OC)c1,10%,24µM*,-5%,?
CC(C)CC1=NN(C(=O)c2cccnc2)C(O)(C(F)(F)F)C1 (stereo not given),28%,-9%,3%,-2%
CSc1nnc(C)c(/C=C/Nc2ccc(F)cc2F)n1,35µM*,-6%,-5%,18%
CCc1nnc(NC(=O)c2nc(S(=O)(=O)Cc3ccc(C)cc3)ncc2Cl)s1,1%,24µM*,-1%,22µM*
Cc1ccc(-c2cnc(CCC(=O)NCc3ccc(F)c(C)c3)o2)cc1,-1%,/,/,/
O=C(Nc1cc(=O)[nH]c2nc(C(F)(F)F)nn12)c1ccc(Cl)cc1Cl,25µM*,/,/,/
Cc1cc(NC(=O)CSc2nnnn2-c2ccc(C(C)C)cc2)no1,-23%,27µM*,-8%,-30%
COC(=O)c1cn(C(=O)c2ccc(C)cc2)c2ccccc12,?,19µM*,?,-13%
Oc1ccc(Cl)cc1/C=N/c1nccs1,4%,-27%,3%,4%
CCc1ccc(-n2c(CCC(=O)O)ccc2-c2cccs2)cc1,?,/,-11%,-22%
COc1cc(CNn2cnnc2)ccc1OCc1ccccc1F,0%,/,/,/
CC1CCCCC1NC(=O)c1ccco1 (stereo not given),-12%,-7%,0%,12%
COc1cccc(CNC(=O)CCNC(=O)c2ccc(Br)o2)c1,0%,13µM*,-6%,?
N/C(=N\OC(=O)c1ccc2c(c1)OCO2)c1cccc(Br)c1,8%,-6%,-6%,-9%
COc1ccc(Cc2nn3c(-c4ccccc4Br)nnc3s2)cc1,20%,-3%,-3%,-4%
Cc1cc(Cl)ccc1OCCn1cncn1,-7%,4%,-6%,-8%
